# Compounds with a hit are over-represented: about 3.7% of the library has one in this group of screens.
# TCR activator = T cell receptor activation; primary human leukocytes, anti-CD3, IL-2 HTRF, 48 h; Potency, µM (top dose mostly 9.22 µM), inactives show top-dose activation of IL-2 secretion, actives largely listed as activators; 330,000 tested, under 10 active; also: % of control where 0% means no effect
#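 IL-2 release read by HTRF sandwich (Eu cryptate donor, d2 acceptor, 665 nm emission) after 48 hr exposure of primary human leukocytes to compound together with anti-CD3 beads in the absence of co-stimulatory signals.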
# PI5P4Ka inh = blocks human PI5P4K alpha kinase activity | P48426 | PI5P4Kalpha enzyme, ADP-Glo luminescence, 60 min; active compounds read low | max response, % | 330,000 compounds, 1.2% hits; active = max response of -50% or lower; inconclusive = between -30% and -50%; inactive = -30% or higher; also: value at the top dose of about 77 µM; % is scaled to controls: 0 for no effect and ±100 for the full control effect
#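 Single end-point luminescence (ADP-Glo) quantified ADP from PI5P4Kalpha turnover; ATP 5 microM final, 1 h at RT, 0.1% CHAPS and 0.28 mM EGTA in HEPES pH 7.4.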
# WRN helicase inh = blocks human WRN helicase; Q14191; WRN helicase unwinding, fluorescent forked duplex, kinetic; Potency, µM (doses to about 114 µM), inactives show at the highest dose activity change, negative = inhibition, usual class: inhibitors; 360,000 compounds, 0.46% hits; also: potency is read from the fitted curve at half-maximal effect; % is scaled to controls: 0 for no effect and ±100 for the full control effect; nearly all actives have a fitted effect of over 55% in size
#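 WRN at 20 nM final was preincubated with compound for 15 min at room temperature; reaction started with 100 nM forked duplex oligonucleotide carrying fluorophore and quencher plus 2 mM ATP (final). Unwinding followed kinetically by red fluorescence (ex 525/em 598 nm).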
# VDR inhibitor = inhibitors of human vitamin D receptor; VDR-SRC2-3 peptide fluorescence polarization, 2 h; Potency, µM, without a hit: max response, negative = inhibition, most hits filed as inhibitors; 400,000 compounds, 0.93% hits; also: potency is read from the fitted curve at half-maximal effect; % is scaled to controls: 0 for no effect and ±100 for the full control effect
#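 Measured by FP: displacement of SRC2-3 coactivator peptide from VDR by library compounds, following a two-hour ambient incubation.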
# PLK1 PBD inh = PLK1 (human) polo-box domain binding inhibition | P53350 | Plk1 PBD binding of FITC phosphopeptide, fluorescence polarization | Potency, µM, for the others: max response, negative = inhibition, most hits filed as inhibitors | 360,000 compounds, 2.8% hits | AID 720504; also: potency is read from the fitted curve at half-maximal effect; series mostly up to about 57 µM; % is scaled to controls: 0 for no effect and ±100 for the full control effect; nearly all actives have a fitted effect of over 65% in size
# Target sequence (P53350 whole entry, looked up, the tested form may be a part): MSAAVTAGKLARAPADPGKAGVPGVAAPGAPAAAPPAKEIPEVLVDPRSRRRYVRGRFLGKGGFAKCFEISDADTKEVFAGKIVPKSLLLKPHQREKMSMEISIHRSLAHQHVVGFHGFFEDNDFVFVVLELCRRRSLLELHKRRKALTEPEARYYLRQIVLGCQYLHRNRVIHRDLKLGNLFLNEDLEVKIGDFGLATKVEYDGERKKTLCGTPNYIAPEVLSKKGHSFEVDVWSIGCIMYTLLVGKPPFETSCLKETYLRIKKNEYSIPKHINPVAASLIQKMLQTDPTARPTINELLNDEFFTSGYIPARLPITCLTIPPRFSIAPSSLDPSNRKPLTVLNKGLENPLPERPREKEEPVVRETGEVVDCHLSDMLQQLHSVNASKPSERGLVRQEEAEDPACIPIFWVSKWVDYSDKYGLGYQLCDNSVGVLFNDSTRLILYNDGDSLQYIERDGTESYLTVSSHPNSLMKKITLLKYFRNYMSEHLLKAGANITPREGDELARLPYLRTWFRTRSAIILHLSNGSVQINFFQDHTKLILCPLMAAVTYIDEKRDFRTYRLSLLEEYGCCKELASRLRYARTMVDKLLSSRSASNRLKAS
# FEN1 inhibitor = blocks human flap endonuclease 1. P39748. Recombinant FEN1 flap cleavage, fluorescence, 15 min. Potency, µM (top dose mostly 114 µM), for the others: at the top dose activity change, negative = inhibition, hits mostly inhibitors. 390,000 compounds, 0.35% hits. AID 588795; also: potency is read from the fitted curve at half-maximal effect; % is scaled to controls: 0 for no effect and ±100 for the full control effect; nearly all actives have a fitted effect of over 65% in size
#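 Nuclease activity of 10 nM FEN1 was measured after 15 min of room-temperature exposure to titrated compounds, by adding 50 nM flap substrate and reading plates at 0 and 15 min.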
# * = called active by the depositor; i = inactive; ? = inconclusive; · = not tested or not shown; [ ] = another dose, or the depositor's remark. Unless noted, calls follow the shape of the dose curve; as a rule, active = well fitted curve in the direction sought with a large enough effect; inconclusive = small, poorly fitted or top-dose-only effect, or another doubt; inactive = no such curve, though single readings can be large; an effect the other way counts as inactive or inconclusive.
SMILES,TCR activator,PI5P4Ka inh,WRN helicase inh,VDR inhibitor,PLK1 PBD inh,FEN1 inhibitor
COc1cc(/C=C2\C(=O)N(c3ccccc3)N=C2C)ccc1Oc1ccc([N+](=O)[O-])cc1[N+](=O)[O-],0%[46.1 µM],-19,-34%,?,3.8µM*,-16%
CCOC(=O)C1=C(O)C(=O)N(c2ccc(S(N)(=O)=O)cc2)C1c1cccc([N+](=O)[O-])c1 (centres undefined),0%,-7,-2%,-8%,-4%,12%
CCN(CC)CCC(=O)N1C/C(=C/c2ccccc2)C(=O)/C(=C\c2ccccc2)C1,-3%,16,-9%,45µM*,-15%,6%
Cc1cc(Br)ccc1-n1[nH]c(C)c(C=Nc2cccc3nsnc23)c1=O,-9%,-27,?,-18%,27µM*,10%
CCC(=O)NC(c1ccc(Cl)cc1Cl)c1ccc2cccnc2c1O (centres undefined),3%,3,-17%[57.1 µM],28%,3%,-19%
Cc1ccccc1-c1noc(-c2ccc(N3CCCC3)c([N+](=O)[O-])c2)n1,·,·,·,15%,·,-4%
Cc1nn(CC(=O)NCc2ccc(N(C)C)cc2)c(=O)c2nn(-c3ccccc3)c(C)c12,·,·,·,14%,·,-4%
O=C(CC(C(=O)O)n1ccnc1)c1ccc(Cl)cc1 (centres undefined),·,·,·,·,·,8%
Cc1nn2c(=O)cc(COC(=O)Cc3ccccc3)nc2s1,·,·,·,13%,·,2%
Cc1ccc(NC(=O)/C(=C\c2ccc([N+](=O)[O-])cc2)NC(=O)c2ccccc2)cc1,-6%,3,3%,-3%,-2%,0%
COc1ccc(CS(=O)(=O)/C(Cl)=C(/Cl)C(=O)Nc2ccc(OC)nc2)cc1,2%,-7,?,40µM*,?,-15%
CCCNC(=O)Nc1ccc(NC(C)=O)cc1,-3%,-6,4%,-19%,11µM*,22%
O=C(COC(=O)CSc1ccc([N+](=O)[O-])cc1)NCCc1ccccc1,-2%,1,-16%,-19%,?,1%
CCCC(=O)N1c2ncnn2C2(CCCCC2)[C@@H]2CCCC[C@@H]21,·,·,·,2%,·,-8%
Cc1ccc(C(=O)N2CCc3cc(CNC(=O)COc4ccccc4)ccc32)cc1,·,·,·,7%,·,11%
C#CCOCCOCCOCCNc1nc(N2CCN(C(=O)CCCCCCCCCCNC(=O)Cn3cc(C[C@@H](C)O)nn3)CC2)nc(N2CCN(C(=O)CCCCCCCCCCNC(=O)[C@@H](CCSC)n3cc(CCO)nn3)CC2)n1,-4%,1,0%,-2%,4%,-4%
CCc1ccc(NC(=O)c2ccc(F)c(S(=O)(=O)N3CCN(c4ccc(OC)cc4)CC3)c2)cc1,·,·,·,10%,·,-3%
CC(=O)Nc1ccc(NC(=O)C(C)OC(=O)c2ccc(OCc3c(C)noc3C)cc2)cc1 (centres undefined),-6%,·,-2%,?,30µM*,4%
COc1ccccc1N1CCN(Cc2cc(=O)c(OCC(=O)NC(C)C)co2)CC1,8%,2,-9%,?,9.5µM*,21%
CCNc1ccc(Br)cc(C(=O)/C=C/c2ccc3c(c2)OCO3)c1=O,-6%,?,?,89µM*,?,?
O=C(CN1CCCC1)OCCCC1CCCCC1,8%,1,-1%,-6%,-6%,-12%
c1ccc(SCc2nc(-c3ccncc3)no2)cc1,-7%,·,-8%,-8%,13µM*,-8%
Cc1ccc2c(c1)C(c1ccncc1)=NNC(c1ccccc1)=N2,-4%,-29,-2%,?,21µM*,12%
CCOc1cc(-c2nc(-c3ccc(-c4ccccc4)nc3OCC)no2)cc(OCC)c1OCC,·,·,·,18%,·,12%
CC(=O)OC1C(=O)N(Cc2ccccc2)C1c1ccc(C)cc1 (centres undefined),-1%,-6,3%,-17%,27µM*,3%
SMILES,TCR activator,PI5P4Ka inh,WRN helicase inh,VDR inhibitor,PLK1 PBD inh,FEN1 inhibitor
O=C(Nc1nc(=S)ss1)c1ccc(Cl)cc1Cl,-12%,?,-2%,-14%,15µM*,8%
Cc1cc(/C=C2\C(=N)N3N=C(S(C)(=O)=O)SC3=NC2=O)c(C)n1Cc1ccccc1,-4%,-22,?,-3%,27µM*,-18%
CCc1ccc(-c2cc(C)no2)cc1S(=O)(=O)Nc1ccc(Cl)cc1,·,·,·,13%,·,-19%
Oc1cccc(/C=N/NC(=S)Nc2cccnc2)c1O,-9%[46.1 µM],-66*,?,0%,0%,?
O=c1c2c3c(sc2nc2n1CCCCC2)CCCC3,0%,-17,-9%,-16%,27µM*,-12%
COc1ccc(-c2cc(C(F)(F)F)n3nc(C(=O)Nc4cccc(C(F)(F)F)c4)c(Br)c3n2)cc1,·,·,·,0%,·,2%
O=C(CCNS(=O)(=O)c1ccc2c(c1)CCN2C(=O)C1CC1)Nc1ccc(Cl)cc1,·,·,·,5%,·,-1%
COc1ccc(NC(=O)c2nc(-c3ccc(C)cc3)n3c2CCCCC3)cc1,·,·,·,-5%,·,-19%
Cc1ccc(Sc2ccccc2CN(C)C)c(N)c1,·,·,·,1%,·,·
C#CCN(C[C@@H]1[C@@H](OC(=O)NCc2ccco2)[C@@H](OC(=O)NCc2ccco2)CN(C(=O)OC(C)C)N1C(=O)OC(C)C)S(=O)(=O)c1ccc(C)cc1,·,-4,-2%,·,?,·
Oc1c(Br)cc(Br)cc1/C=N/NC(=S)N[C@H]1CC2C=CC1C2 (some centres undefined),4%,-89*,-19%,61%,?,-12%
CCOC(=O)c1c(C)oc2ncnc(N3CCN(c4ccccc4)CC3)c12,·,·,·,6%,·,-16%
CCOc1ccc(-c2cc(C(=O)NCCCOC)c3c(-c4ccc(CC)cc4)[nH]nc3n2)cc1,·,·,·,8%,·,-2%
O=C(O)CCCCn1c(SCC(=O)Nc2ccccc2C(F)(F)F)nc2ccsc2c1=O,-41%,-99*,0%,-6%,-3%,5%
CC(C)OC(=O)c1c2c(n3ccccc13)C(=O)c1ccccc1C2=O,-7%[46.1 µM],0,89µM*,11%,-15%,?
CSc1ccc(-c2sc(Nc3ccccc3)n[n+]2-c2ccccc2)cc1,2%,-53*,20%,-12%,24µM*,22µM*
CC(C)(CC(=O)NCc1ccc(Cl)cc1Cl)CC1=NS(=O)(=O)c2ccccc2N1,·,·,·,9%,·,1%
COc1ccc(CNCCNC(=O)c2nonc2N)cc1OC,-3%[46.1 µM],·,-3%,1%,-10%,0%
COc1ccc(OC)c(C2c3c(oc4ccc(C)cc4c3=O)C(=O)N2CCCN(C)C)c1 (centres undefined),·,·,·,-1%,·,18%
N#Cc1ccc(NC(=O)COCc2cc(-c3ccc(F)cc3)on2)cc1,·,·,·,-14%,·,1%
Cc1ccc(S(=O)(=O)NNc2nc3ccccc3nc2C(F)(F)F)cc1,2%,-21,4%[57.1 µM],?,8.4µM*,6%
COc1cc(/C=C2\CC/C(=C\c3cc(OC)c(OC)c(OC)c3)C2=O)cc(OC)c1OC,-10%[46.1 µM],1,-12%,-2%,2%,-4%

# Screening results from PubChem BioAssay.
